# Screens as filed in PubChem.
# 15-hLO-2 inh – inhibitors of human 15-lipoxygenase 2 (ALOX15B); O15296; purified 15hLO-2, xylenol orange hydroperoxide absorbance; Potency, µM (top dose mostly 57.1 µM), inactives show at the top dose activity change, negative = inhibition, actives largely listed as inhibitors; hit rate 0.56% among 110,000; AID 881; note: potency is the fitted concentration of half-maximal effect; nearly all actives have a fitted effect of over 60% in size
# Target sequence (O15296 whole entry, looked up): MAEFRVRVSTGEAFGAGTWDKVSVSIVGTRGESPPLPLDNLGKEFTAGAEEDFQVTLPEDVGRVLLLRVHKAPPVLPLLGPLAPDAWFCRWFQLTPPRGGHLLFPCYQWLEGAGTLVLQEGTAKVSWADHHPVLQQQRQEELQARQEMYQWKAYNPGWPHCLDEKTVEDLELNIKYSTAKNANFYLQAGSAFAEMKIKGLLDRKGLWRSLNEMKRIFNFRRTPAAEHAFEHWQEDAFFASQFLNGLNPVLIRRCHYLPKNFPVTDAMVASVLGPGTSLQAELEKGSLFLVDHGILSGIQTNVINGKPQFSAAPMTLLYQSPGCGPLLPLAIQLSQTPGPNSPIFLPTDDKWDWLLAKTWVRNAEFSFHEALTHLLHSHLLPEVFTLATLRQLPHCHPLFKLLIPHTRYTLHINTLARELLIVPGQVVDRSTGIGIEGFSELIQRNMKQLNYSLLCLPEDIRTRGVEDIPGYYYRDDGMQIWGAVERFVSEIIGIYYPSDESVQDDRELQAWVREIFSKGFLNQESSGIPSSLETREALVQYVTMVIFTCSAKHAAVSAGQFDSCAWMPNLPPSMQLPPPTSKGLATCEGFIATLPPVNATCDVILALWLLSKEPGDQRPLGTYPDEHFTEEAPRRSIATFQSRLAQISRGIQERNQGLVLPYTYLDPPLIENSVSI
#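 Purified human 15hLO-2 (50 nM final) preincubated with compounds 15 min at room temperature in 25 mM Hepes pH 7.5, 0.01% Triton X-100, then 45 uM arachidonic acid added for 90 min; hydroperoxide detected via ferrous/xylenol orange, 573/405 nm absorbance ratio.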
# ALOX12 inhib – inhibitors of human 12-lipoxygenase (ALOX12). P18054. purified 12-hLO, xylenol orange hydroperoxide absorbance. Potency, µM (highest dose often 57.1 µM), for the others: at the top dose activity change, negative = inhibition, most hits filed as inhibitors. hit rate 0.12% among 150,000. AID 1452; note: potency is the fitted concentration of half-maximal effect; nearly all actives have a fitted effect of over 55% in size
#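 Xylenol orange chromogenic assay: hydroperoxide from 12hLO oxidises Fe(II), giving red-shifted Fe(III)-XO absorbance. Conditions: 150 nM enzyme, 40 uM arachidonic acid, 25 mM Hepes pH 7.0, 0.01% Triton X-100, 30 min, room temperature.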
# PNC inhibitor – perinucleolar compartment assembly inhibition; PC3M PTB-GFP, PNC prevalence imaging, 16 h; stronger effect = lower value; activity change (PNC), negative = inhibition, % at 10 µM; hit rate 3.1% among 140,000; AID 2417;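 active = readout at or below -70, meaning at least 70% loss of cells showing the perinucleolar compartment, a nuclear body marking cancer cells; inconclusive = readout between -30 and a set limit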;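 note: plate controls were DMSO wells for no effect and camptothecin positive control wells for full effect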
#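 Read-out is percentage of cells bearing a perinucleolar compartment, from automated 20x imaging of fixed, Hoechst-stained PC3M PTB-GFP cells. Cells were seeded 4 h, then exposed 16 h to compound (23 nl of library stock) in duplicate plates.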
# An asterisk follows results filed as active; ? = inconclusive; nt = no result shown; [ ] = another dose, or the depositor's remark. A selection: hits, their analogues and other compounds. The true share with any hit is near 3.1%. Unless noted, calls come from the whole dose curve; as a rule, active = well fitted curve in the direction sought with a large enough effect; inconclusive = small, poorly fitted or top-dose-only effect, or another doubt; inactive = no such curve, though single readings can be large; an effect the other way counts as inactive or inconclusive. Unless noted, % is set by controls: 0 for no effect and ±100 for the full control effect.
SMILES,15-hLO-2 inh,ALOX12 inhib,PNC inhibitor
COC(=O)c1sccc1NC(=O)c1sccc1C,nt,-2%,-100*
C[C@@](Cc1ccccc1)(NC(=O)CN)c1ccccc1,39%,-1%,nt
NCCC[C@@H](CC(=O)N[C@@H]1CCCC[C@H]1C(=O)N[C@H](CC(=O)N[C@@H](CCC(=O)O)CC(=O)O)Cc1c[nH]c2ccccc12)NC(=O)C[C@H](Cc1ccccc1)NC(=O)[C@@H]1CCCC[C@H]1N,nt,1%,nt
NCCCc1ccc2oc3ccccc3c2c1,10%[11.4 µM],4%[11.4 µM],nt
CC(C)N1C(=O)CC(Nc2ccc(N3CCOCC3)cc2)C1=O (centres undefined),25µM*,?,16
C1COC1,8%,-4%,nt
CC1=C(C(=O)OC(C)C)C(c2coc3ccccc3c2=O)C2=C(CCCC2=O)N1 (centres undefined),-5%,5%,-81*
O=C(O)/C=C\C(=O)Nc1ccccc1F,nt,3%,-119*
CSCCOC(=O)COc1ccc(/C=N/NC(=O)c2nn(C)cc2Cl)cc1,nt,0%,-21
O=C1c2ccccc2-c2cc([N+](=O)[O-])c([N+](=O)[O-])cc21,-13%[11.4 µM],-4%[11.4 µM],nt
O=C(NNS(=O)(=O)c1ccccc1)C1CCN(S(=O)(=O)c2ccccc2)CC1,?,-4%,11
COC(=O)c1ccc2c(c1)SC1=C(CCCC1=O)N2,?,-17%,23
CCCSc1nnc(NC(=O)Nc2ccc(F)cc2)s1,-1%,-4%,-83*
CC(C)c1ccccc1NC(=O)COc1ccc(C(=O)NCCc2ccccc2)cc1,nt,-6%,2
Cc1c(C(Nc2ccccn2)c2ccccc2)c(=O)n(-c2ccccc2)n1C (centres undefined),nt,0%,-100*
C=C1OC(CO)(n2cnc3c(N)ncnc32)C(O)C1O (centres undefined),12%[0.0915 µM],-4%[0.00818 µM],nt
O=[N+]([O-])c1ccccc1OCCOCCOc1cccc2cccnc12,nt,-6%,-86*
CN(C)CCCNC(=O)c1cc2c3ccccc3n(C)c2s1,10%,4%,19
COC(=O)c1ccc(C(/C=C/[C@@H](C)C(=O)NCCc2c[nH]c3ccccc23)NC(=O)OCc2ccccc2)cc1 (some centres undefined),-10%,-2%,nt
CC(C)c1ccc2c(c1)[C@H]1OCC[C@H]1[C@@H](c1cccs1)N2,nt,1%,-109*
CO[C@]1(NC(=O)CSCC#N)C(=O)N2C(C(=O)O)=C(CSc3nnnn3C)CS[C@H]21,18%[25.6 µM],-3%[25.6 µM],nt
O=C1C(Cl)=C(Sc2nnc3c4ccccc4c4ccccc4c3n2)C(=O)c2ccccc21,11%[11.4 µM],-13%[11.4 µM],nt
O=C(CSc1nc2ccccc2s1)N1c2ccccc2Sc2ccc(Cl)cc21,-3%,3%,?
CCn1c2ccccc2c2cc(NC(=O)c3cc(OC)c(OC)c(OC)c3)ccc21,7%,-11%,?
CCOC(=O)c1c(-c2ccc(F)cc2)csc1NC(=O)c1c(-c2ccccc2)noc1C,nt,-1%,?
SMILES,15-hLO-2 inh,ALOX12 inhib,PNC inhibitor
C[C@@H]1C=C[C@](Cc2ccccc2)(C(=O)NCCN2CCOCC2)N1C(=O)c1ccccc1,9%,-3%,nt
COc1ccc(C(=O)N2CCC(C(=O)Nc3ccccc3OC)CC2)cc1,2%,-2%,-85*
Cc1cc(-c2ccccc2)nc(Oc2ccc(C(C)(C)C)cc2)c1S(C)(=O)=O,11%,-8%,2
Cn1c(=S)[nH]c2cccnc21,8%,4%,?
O=C(NCc1ccccn1)c1cc(-c2ccccc2Cl)nc2ccccc12,nt,10%,-88*
Cc1csc(NC(=O)c2cc([N+](=O)[O-])cc([N+](=O)[O-])c2)n1,nt,3%,-114*
C/C(=N/NC(=O)c1ccncc1)c1ccccc1Cl,-4%[11.4 µM],4%[11.4 µM],nt
O=C(NCc1cccnc1)/C(=C\c1ccc(-c2ccc(Cl)c(Cl)c2)o1)S(=O)(=O)c1ccccc1,nt,3%,-81*
C=CCN1c2ccccc2[C@]23C[C@@H](C(=O)OC)N(S(=O)(=O)c4ccc(C#N)cc4)C2=NC(C(=O)OC)=C(C(=O)OC)[C@H]13,nt,3%[11.4 µM],nt
C=CCn1c(SCC(=O)N2CCN(c3ccc(F)cc3)CC2)nnc1-c1cccs1,-5%,2%,-96*
CCn1c(O)c(C=Nc2ccccc2)oc1=S,-29%,0%,-94*
COCCNC(=O)COC(=O)c1nsc(Cl)c1Cl,-2%,7%,-109*
CN1C(=O)C(=O)N(CC(=O)N2CCc3ccccc32)C1=O,-1%,5%,20
COc1ccc(C/C(N)=N/n2cnnc2)cc1Cl,10%,-2%,14
CC(C)(C)CNCCO,-4%[11.4 µM],-5%[11.4 µM],nt
Cc1ccc(C(=O)COC(=O)c2cccs2)cc1,nt,-8%,78
C/C(Cl)=C/CCl,-11%,-3%,nt
Cc1cccc(N2CCN(C(=O)Cn3sc4nc(C)cc(C)c4c3=O)CC2C)c1 (centres undefined),1µM*,?,17
Cc1cccc(N/C=C/C(=O)c2cccs2)c1C,nt,-6%,-22
O=C(O)c1cccnc1,6%,-1%,-10
CCOc1ccccc1CNS(=O)(=O)c1ccc2c(c1)oc(=O)n2C,-1%,-1%,-24
N=c1c2c(-c3ccccc3)c(-c3ccccc3)n(Cc3ccco3)c2ncn1Cc1ccco1,-15%,-18%,19
CCCCNC(=O)NS(=O)(=O)c1ccc(N)cc1,-2%[0.0915 µM],1%[0.00818 µM],nt
Cc1c(C(=O)Nc2cccc([N+](=O)[O-])c2)csc1-c1ccccc1,-6%,-10%,?
O=C(c1ccco1)N1CCC2(CCCN(C(c3ccccc3)c3ccccc3)C2)CC1,-9%,-6%,nt
SMILES,15-hLO-2 inh,ALOX12 inhib,PNC inhibitor
Nc1ncnc2nc(-c3ccc(C[P+](c4ccccc4)(c4ccccc4)c4ccccc4)cc3)[nH]c12,37%[11.4 µM],3%[11.4 µM],nt
CC1(C)CC(CC(=O)NNc2nc(-c3ccccc3)cs2)C(=O)O1 (centres undefined),nt,-3%,-84*
Fc1ccc(CNCc2cccc(Br)c2)cc1,nt,1%,?
O=C(C[C@@H](c1ccccc1)N1CCCCC1)c1ccccc1,1%[11.4 µM],3%[11.4 µM],nt
COC(=O)c1c(-c2ccccc2)csc1NC(=O)c1c(-c2ccccc2)noc1C,nt,-2%,-112*
COC(=O)c1ccc(C(NC(=O)OCc2ccccc2)/C(F)=C/[C@@H](C)C(=O)NCc2ccc(OC)c(OC)c2)cc1 (some centres undefined),-24%,-3%,-119*
c1nc(N2CCOCC2)c2cc(-c3ccoc3)ccc2n1,-6%,nt,nt
O=C(CNc1ccccc1)N/N=C/c1c[nH]c2ccccc12,nt,-1%,-119*
Cc1cc(C)nc(N2CCCC(C(=O)NCc3ccccc3)C2)n1 (centres undefined),nt,7%,?
CC(NC(=O)C1CCCCC1)C(=O)NC1=NCCS1 (centres undefined),-2%,5%,-112*
CN(C)S(=O)(=O)c1ccc(NC(=O)/C=C/c2ccccc2Cl)cc1,nt,-4%,68
